IL1B cytotox: HUVEC cytotoxicity counter-screen, IL-1B stimulated | 0.41% of 94,000 active | HUVEC cell count loss, Hoechst imaging | cell count reduction, % at 2 µM;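 active means cell count reduction more than 3 SD above the screen-wide mean, cut at about 70% in these data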;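 further: normalized per plate to untreated control cells as the no-loss baseline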
Plk1 PBD FP: inhibitors of human Plk1 polo box domain binding | inhibition, %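 (tested at about 20 µM)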 | 0.13% of 97,000 active | P53350 | AID 693 | Plk1 PBD phosphopeptide binding, fluorescence polarization; in the data active means inhibition above about 34%, passing the limit was not always enough
Target sequence (P53350 whole entry, looked up, the tested form may be a part): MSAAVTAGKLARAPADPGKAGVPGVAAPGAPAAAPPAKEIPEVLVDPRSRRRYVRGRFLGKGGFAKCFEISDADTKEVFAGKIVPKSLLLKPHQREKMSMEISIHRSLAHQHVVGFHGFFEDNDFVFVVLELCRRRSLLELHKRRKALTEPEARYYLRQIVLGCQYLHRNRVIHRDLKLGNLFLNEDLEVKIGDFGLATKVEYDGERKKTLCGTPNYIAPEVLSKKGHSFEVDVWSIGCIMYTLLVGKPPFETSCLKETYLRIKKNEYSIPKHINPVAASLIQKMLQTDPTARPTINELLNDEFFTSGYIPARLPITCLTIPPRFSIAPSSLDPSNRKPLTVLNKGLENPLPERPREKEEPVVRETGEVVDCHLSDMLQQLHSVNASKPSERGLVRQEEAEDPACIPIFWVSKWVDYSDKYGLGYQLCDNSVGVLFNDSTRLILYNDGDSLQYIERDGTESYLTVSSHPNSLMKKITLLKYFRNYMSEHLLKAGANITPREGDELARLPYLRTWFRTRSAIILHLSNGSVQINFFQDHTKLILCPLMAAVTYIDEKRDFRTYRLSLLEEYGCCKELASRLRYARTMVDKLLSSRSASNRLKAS
IL1B NFkB pot: enhances IL-1B driven NFkB nuclear translocation; HUVEC IL-1B NFkB p65 nuclear translocation imaging; activation, % at 2 µM; 0.3% of 94,000 active; AID 819;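 active means activation above 40%, about the mean plus 3 SD, also judged a hit on visual image review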;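 further: percent activation is computed from the nuclear over cytoplasmic p65 intensity ratio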
PLK1 inh: blocks human PLK1 kinase activity; P53350; recombinant PLK1 kinase, TR-FRET peptide phosphorylation; inhibition, % at 10 µM; 0.53% of 97,000 active; AID 619;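 active means inhibition of 50% or more in the single-concentration screen; inactive means inhibition below 50%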;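 further: 0% = DMSO max control and 100% = H-89 dihydrochloride min control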
NFkB transloc inh: blocks IL-1B driven NFkB nuclear translocation in HUVEC cells; HUVEC IL-1B NFkB p65 nuclear translocation imaging; inhibition, % at 2 µM; 0.43% of 94,000 active; AID 796;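 active means inhibition above about 30% together with a positive call from visual inspection of the well image, limit read from the data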;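 further: nuclear over cytoplasmic p65 intensity ratio measured by imaging; 0% = IL-1B stimulated DMSO wells and 100% = unstimulated DMSO wells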
PTK2B oligo ant: antagonists of human Pyk2 oligomerization. z-score (the deposit names both 25 µM and 10 µM). Q14289. 0.83% of 99,000 active. AID 1347419. Q293 cells, Pyk2 FERM NanoBiT luminescence; stronger effect = lower value;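 active means Z-score of -3 or lower, scaled per plate to the spread of control and sample wells; inactive means z-score above -3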;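 further: negative z-score means lost luminescence so less FERM oligomerization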
Active calls of the source: *; / = no result shown. Sampled rows, rich in hits. Any-hit rate of the full collection: about 2.2%.

SMILES | IL1B cytotox | Plk1 PBD FP | IL1B NFkB pot | PLK1 inh | NFkB transloc inh | PTK2B oligo ant
Cc1ccc(NC2=NC3(CCCCC3)N=C(N)N2)c(C)c1 | 40.6 | -7.9 | -96.9 | -11.8 | 96.9* | 0.56
O=C(CCC1CCCC1)NC1CCCCC1 | 8.2 | -10.7 | 1.2 | -11.3 | -1.2 | -0.94
CCN1C(=O)/C(=C/N2CCc3ccccc32)SC1=S | 19.2 | -21.2 | -12.4 | -13.1 | 12.4 | -0.5
CCOC(=O)Cn1c(-c2cccnc2Cl)nc2cc(Cl)c(Cl)cc21 | -37.3 | -27.2 | -4.0 | 0.3 | 4.0 | -3.76*
CC(=O)Nc1ccccc1-c1nc2ccc(C(=O)N3CCN(c4cccc(C)c4)C(C)C3)cc2[nH]c1=O (configuration not stated) | 2.0 | -30.8 | 24.4 | -10.8 | -24.4 | /
CC(=O)Nc1ccccc1-c1nc2ccc(C(=O)N3CCN(c4ccccc4)CC3)cc2[nH]c1=O | -49.1 | -5.3 | -37.6 | 19.4 | 37.6* | /
CCN(CC)S(=O)(=O)c1ccc(NC(=O)CC(NC(C)=O)c2ccccc2)cc1 (configuration not stated) | 26.0 | 7.2 | -10.7 | -38.3 | 10.7 | -0.39
COc1ccc(-c2ccnc(SCC(=O)Nc3ccccn3)n2)cc1 | -27.3 | -4.8 | 10.9 | -7.0 | -10.9 | 1.19
CCCCC(=O)Nc1sc2c(c1C(=O)OCC)CCC(C=O)=C2Cl | 59.6 | -18.5 | -88.4 | -15.9 | 88.4* | -3.04*
O=C(O)CCCC(=O)Nc1cccc(C(F)(F)F)c1 | / | / | / | / | / | 0.77
Clc1cccc(-c2nc(NCc3cccnc3)c3ccccc3n2)c1 | -22.9 | -1.1 | -11.1 | -5.9 | 11.1 | -3.67*
Cc1ccc(C(=O)Nc2ccc(O)cc2C(=O)O)cc1 | 10.8 | 10.0 | 2.1 | -14.2 | -2.1 | 0.82
CC(=O)N1CCc2cc(S(=O)(=O)NC(CC(C)C)C(=O)N3CCn4c3nc3ccccc34)ccc21 (configuration not stated) | -52.6 | -9.4 | 17.0 | -13.6 | -17.0 | -3.72*
COc1ccc(S(=O)(=O)N(CC(N)=O)C2CCCCC2)cc1Cl | 93.3* | -9.6 | 25.0 | -7.8 | -25.0 | 0.03
Cc1ccc2n(n1)c(=O)c(Cc1ccccc1)c([O-])[n+]2-c1ccccc1 | / | / | / | / | / | 0.4
COC(=O)C1=C(C)N(c2ccc(S(N)(=O)=O)cc2)C(=O)C1 | -4.1 | 23.2 | -6.4 | -5.5 | 6.4 | 0.7
CSc1ccc(CNc2cccc3ccccc23)cc1 | -11.3 | 5.4 | 17.1 | -13.4 | -17.1 | -4.33*
Cc1cc(N2CC(C(=O)NCc3cccs3)CC2=O)ccc1C(C)C (configuration not stated) | -78.7 | -9.1 | -45.6 | -12.8 | 45.6* | -0.52
Cc1cc(-c2nnc3n2N=C(c2ccc(-c4ccccc4)cc2)CS3)n[nH]1 | 2.8 | 1.0 | -10.1 | -11.9 | 10.1 | -3.4*
CC(=O)N1CCc2cc(C(=O)CN3CCN(c4cccc(Cl)c4)CC3)ccc21 | 15.8 | -13.4 | 0.5 | -8.3 | -0.5 | /
CCOCCCNC(=O)c1c[nH]c2ccc(S(=O)(=O)Nc3cccc(OC)c3)cc2c1=O | -36.5 | 5.8 | 5.0 | -11.1 | -5.0 | 0.33
Cc1ccccc1CN(c1ccc(C(=O)Nc2ccccc2C(=O)NCc2ccco2)cc1)S(C)(=O)=O | -70.2 | -20.2 | 9.1 | -16.2 | -9.1 | -3.57*
CN1/C(=C\C(=O)c2ccco2)C(C)(C)c2ccccc21 | 5.2 | 24.2 | -1.5 | -8.1 | 1.5 | -0.29
CC(C)C(=O)N1CCN(c2ccc(NC(=O)c3ccc4c(c3)OCCO4)cc2Cl)CC1 | -6.6 | 0.3 | 14.1 | 12.5 | -14.1 | -3.56*
N#Cc1c(NC(=S)NC(=O)C2CCCC2)sc2c1CCCCC2 | / | / | / | / | / | 0.25
SMILES | IL1B cytotox | Plk1 PBD FP | IL1B NFkB pot | PLK1 inh | NFkB transloc inh | PTK2B oligo ant
O=C(Nc1ccc(Cl)cc1F)c1ccc(COc2c(F)c(F)c(F)c(F)c2F)o1 | -3.7 | -9.6 | -8.2 | -15.0 | 8.2 | 1.47
O=c1cc(-c2ccccc2F)oc2ccccc12 | 24.5 | -10.6 | 12.4 | -9.6 | -12.4 | -1.28
CC(C(=O)Nc1ncn[nH]1)N1C(=O)c2ccccc2C1=O (configuration not stated) | 82.9* | -14.3 | 22.7 | -8.8 | -22.7 | 0
COc1ccc(S(=O)(=O)N(C)CC(=O)NC2CCCCC2)cc1Cl | 13.7 | -14.3 | 1.1 | -6.8 | -1.1 | 1.93
COC(=O)c1ccc(CSc2nc3ccc(C)cc3[nH]2)o1 | -23.7 | -15.0 | 11.0 | -7.4 | -11.0 | 0.15
CCOC(=O)c1c(C)n(CCNC(C)=O)c2ccc(O)cc12 | -100.0 | 10.6 | 18.4 | -6.0 | -18.4 | 0.2
NC(=S)N/N=C/c1ccc(-c2cc(Cl)ccc2Cl)o1 | 2.8 | -8.7 | 8.0 | -7.3 | -8.1 | -3.05*
CCOC(=O)C(=CNc1ccc(C)cc1C)C(=O)OCC | 5.7 | 7.3 | -8.8 | -6.4 | 8.8 | -3.16*
O=C(CCOc1ccccc1)NCC(c1ccco1)N1CCCCC1 (configuration not stated) | -72.8 | 1.7 | -6.2 | 0.6 | 6.2 | -0.52
CCOC(=O)C(Cc1ccccc1)NC(C)=O (configuration not stated) | 92.4* | -21.9 | -15.7 | -8.3 | 15.7 | -0.61
O=S(=O)(Nc1ccc(-c2nc3ccccc3o2)cc1)c1ccccc1 | 12.2 | 9.5 | 17.7 | -0.3 | -17.7 | -3.45*
Cc1ccc(CNC(=O)CCCn2c(=O)c3ccccc3n(CC(=O)NCc3ccco3)c2=O)cc1 | 33.6 | 11.0 | -10.0 | -15.6 | 10.0 | -0.35
Cc1ccc2c(c1)c1c(n2CC(O)CNC(CO)(CO)CO)CCCC1 (configuration not stated) | / | 22.7 | / | 62.7* | / | /
Cc1c2cc(O)c(=O)cc-2oc2cc(O)c(O)cc12 | 16.6 | 130.4* | 4.9 | 36.1 | -4.9 | -1.41
CCCCC[n+]1ccn(-c2nc3ccccc3nc2[N-]S(=O)(=O)c2ccc(C)cc2)c1 | 82.3* | 28.7 | -98.5 | -4.7 | 98.5* | 0.17
CCCC[n+]1ccn(-c2nc3ccccc3nc2[N-]S(=O)(=O)c2ccc(C)cc2)c1 | 0.0 | -11.4 | 11.9 | -2.7 | -11.9 | -0.25
CSc1ccc(CNc2ccc(C)cc2)cc1 | -56.5 | 24.0 | -8.2 | -4.7 | 8.2 | -0.04
O=C(NC1CCCCC1)c1sc(=S)n2c1[nH]c(=O)c1ccccc12 | -6.1 | 1.4 | 11.9 | -6.3 | -11.9 | -3.03*
CCn1c(SCC(=O)Nc2ccc(C)cc2)nnc1-c1ccc(O)cc1 | -24.0 | 17.8 | 5.2 | -15.8 | -5.2 | -0.72
O=C(Cn1nnc2c(cnn2-c2ccc(F)cc2)c1=O)c1ccccc1F | 91.6* | -2.9 | 1.2 | -9.7 | -1.2 | 0.9
CN(C)CCOC(=O)Cc1ccc(Cl)cc1 | 9.5 | -11.0 | -21.8 | -13.1 | 21.8 | 0.71
Cc1cc(C)c(C(=O)C2OC(=O)C(C)(C)C(=O)C2(C)C)c(C)c1 (configuration not stated) | -2.7 | -15.5 | 9.7 | -2.0 | -9.7 | 1.81
O=C(Oc1ccc(N(Cc2cccs2)C2=NS(=O)(=O)c3ccccc32)cc1)c1ccccc1F | 14.5 | 11.2 | 11.6 | -12.4 | -11.6 | -1.97
